# The panel holds about 79,000 compounds, 15% with a hit somewhere; the sample as a whole holds those more often. Values without a mark were called inactive. Calls of active or inactive are those of the source. No stated cut-off is given here; in the data, active means growth inhibition above about 70%; inactive means the rest.
# Assays:
# [1] = NCI Yeast Anticancer Drug Screen. Data for the rad52 strain (AID 147);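 further: 0% = growth of vehicle-treated control cultures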; conditions: S. cerevisiae rad52 mutant growth inhibition, stronger effect = higher value
# In short: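 Read-out: growth inhibition versus vehicle-treated controls. Cells were a DNA repair-deficient yeast strain treated with compounds.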
# [2] = NCI Yeast Anticancer Drug Screen. Data for the wt1 strain (AID 149);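 further: 0% = growth of vehicle-treated wt1 cultures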; conditions: S. cerevisiae wt1 strain (SPY 50644) growth inhibition, stronger effect = higher value
# In short: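 Each compound is tested on wt1 yeast and the loss of growth versus vehicle gives the inhibition value.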
# [3] = NCI Yeast Anticancer Drug Screen. Data for the rad50EPP+ strain (AID 151);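 further: 0% = growth of vehicle-treated control cultures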; conditions: S. cerevisiae rad50 mutant strain, stronger effect = higher value
# In short: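 Growth inhibition read against vehicle controls in rad50EPP+ yeast, a strain altered in DNA damage repair, after compound exposure.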
# [4] = NCI Yeast Anticancer Drug Screen. Data for the rad50 strain (AID 155);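 further: 0% = growth of vehicle-only cultures of the same strain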; conditions: S. cerevisiae rad50 strain growth inhibition, stronger effect = higher value
# In short: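 Vehicle-treated cultures provide the reference for the growth inhibition reported for compound-exposed, repair-deficient yeast.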
# [5] = NCI Yeast Anticancer Drug Screen. Data for the mec2-1 strain (AID 157); conditions: S. cerevisiae mec2-1 strain, stronger effect = higher value
# In short: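 Yeast mec2-1 mutant treated with compound. Readout: growth inhibition vs vehicle controls.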
# [6] = NCI Yeast Anticancer Drug Screen. Data for the rad14 strain (AID 159);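 further: 0% = growth of vehicle-treated control cultures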; conditions: S. cerevisiae rad14 strain growth inhibition, stronger effect = higher value
# In short: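 Inhibition of growth is reported for a repair-deficient yeast mutant following compound treatment, calculated relative to cultures that received vehicle.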
# [7] = NCI Yeast Anticancer Drug Screen. Data for the sgs1 mgt1 strain (AID 161);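 further: 0% = growth of cultures given vehicle only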; conditions: S. cerevisiae sgs1 mgt1 strain, stronger effect = higher value
# In short: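 Mutant yeast exposed to compound; growth scored against vehicle-only wells.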
# [8] = NCI Yeast Anticancer Drug Screen. Data for the CLN2oe strain (AID 163);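 further: 0% = growth of vehicle-only control cultures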; conditions: S. cerevisiae CLN2oe strain, stronger effect = higher value
# In short: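 Read-out: yeast growth inhibition, expressed relative to vehicle-only controls. The strain bears an engineered cell-cycle alteration.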
# [9] = NCI Yeast Anticancer Drug Screen. Data for the cln2 rad14 strain (AID 165);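 further: 0% = growth equal to vehicle treated cultures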; conditions: S. cerevisiae cln2 rad14 strain, stronger effect = higher value
# In short: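 cln2 rad14 yeast strain; compound exposure; growth inhibition read vs vehicle controls.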
# [10] = NCI Yeast Anticancer Drug Screen. Data for the bub3 strain (AID 167); conditions: S. cerevisiae bub3 mutant strain, stronger effect = higher value
# In short: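 Mutant yeast screening strain plus compound; vehicle-treated cultures serve as the 0% inhibition reference.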
# [11] = NCI Yeast Anticancer Drug Screen. Data for the wt2 strain (AID 169); conditions: S. cerevisiae wt2 strain growth inhibition, stronger effect = higher value
# In short: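 Read-out: growth inhibition versus vehicle-treated control cultures after compound exposure of the yeast strain.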
# [12] = NCI Yeast Anticancer Drug Screen. Data for the mlh1 strain (AID 171);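 further: 0% = growth of vehicle-treated control cultures of the same strain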; conditions: S. cerevisiae mlh1 strain growth inhibition, stronger effect = higher value
# In short: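 Read-out: growth inhibition versus vehicle controls. Strain: engineered yeast with a defined DNA repair or cell cycle defect, compound-treated.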
# [13] = NCI Yeast Anticancer Drug Screen. Data for the sgs1 strain (AID 173);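 further: 0% = growth of vehicle-only control cultures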; conditions: S. cerevisiae sgs1 mutant, stronger effect = higher value
# In short: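 Read-out: yeast growth inhibition relative to vehicle controls, following compound exposure of a strain with a defined DNA repair/cell cycle alteration.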
# [14] = NCI Yeast Anticancer Drug Screen. Data for the mlh1 rad18 strain (AID 175); conditions: S. cerevisiae mlh1 rad18 strain growth inhibition, stronger effect = higher value
# In short: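 Yeast w/ defined DNA-repair lesions; compound exposure; growth vs vehicle controls → % inhibition.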
# [15] = NCI Yeast Anticancer Drug Screen. Data for the rad18 strain (AID 177); conditions: S. cerevisiae rad18 mutant growth inhibition, stronger effect = higher value
# In short: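 Readout: growth inhibition vs vehicle controls. Cells: genetically altered yeast strain, DNA repair defect.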
# [16] = at 5.0 µM (retest, dose inferred, filed as 0.5)
# [17] = at 50.0 µM (retest, dose inferred, filed as 5.0)
smiles,measurement,setting,value
CC(=O)Oc1cc(-c2cc(OC(C)=O)c(OC(C)=O)c3ccccc23)c2ccccc2c1OC(C)=O,growth inhibition,[1]; at 1.2 µM,3%
same,growth inhibition,[1]; at 3.7 µM,4%
same,growth inhibition,[1]; at 11.0 µM,7%
same,growth inhibition,[1]; at 33.0 µM,13%
same,growth inhibition,[1]; at 100.0 µM,79% (active)
same,growth inhibition,[2]; at 1.2 µM,8%
same,growth inhibition,[2]; at 3.7 µM,12%
same,growth inhibition,[2]; at 11.0 µM,10%
same,growth inhibition,[2]; at 33.0 µM,12%
same,growth inhibition,[2]; at 100.0 µM,59%
same,growth inhibition,[3]; at 1.2 µM,3%
same,growth inhibition,[3]; at 3.7 µM,6%
same,growth inhibition,[3]; at 11.0 µM,12%
same,growth inhibition,[3]; at 33.0 µM,19%
same,growth inhibition,[3]; at 100.0 µM,21%
same,growth inhibition,[4]; at 1.2 µM,4%
same,growth inhibition,[4]; at 3.7 µM,8%
same,growth inhibition,[4]; [16],22%
same,growth inhibition,[4]; at 11.0 µM,12%
same,growth inhibition,[4]; at 33.0 µM,24%
same,growth inhibition,[4]; [17],82% (active)
same,growth inhibition,[4]; at 50.0 µM,83.5% (active)
same,growth inhibition,[4]; at 100.0 µM,86% (active)
same,growth inhibition,[5]; at 1.2 µM,2%
same,growth inhibition,[5]; at 3.7 µM,9%
same,growth inhibition,[5]; [16],14%
same,growth inhibition,[5]; at 11.0 µM,12%
same,growth inhibition,[5]; at 33.0 µM,24%
same,growth inhibition,[5]; [17],70% (active)
same,growth inhibition,[5]; at 50.0 µM,82.6% (active)
same,growth inhibition,[5]; at 100.0 µM,79% (active)
same,growth inhibition,[6]; at 1.2 µM,1%
same,growth inhibition,[6]; at 3.7 µM,3%
same,growth inhibition,[6]; at 11.0 µM,7%
same,growth inhibition,[6]; at 33.0 µM,43%
same,growth inhibition,[6]; at 100.0 µM,95% (active)
same,growth inhibition,[7]; [16],24%
same,growth inhibition,[7]; [17],85% (active)
same,growth inhibition,[7]; at 50.0 µM,87% (active)
same,growth inhibition,[8]; at 1.2 µM,3%
same,growth inhibition,[8]; at 3.7 µM,0%
same,growth inhibition,[8]; at 11.0 µM,-5%
same,growth inhibition,[8]; at 33.0 µM,-2%
same,growth inhibition,[8]; at 100.0 µM,57%
same,growth inhibition,[9]; [16],7%
same,growth inhibition,[9]; [17],56%
same,growth inhibition,[9]; at 50.0 µM,38%
same,growth inhibition,[10]; at 1.2 µM,3%
same,growth inhibition,[10]; at 3.7 µM,4%
same,growth inhibition,[10]; [16],17%
same,growth inhibition,[10]; at 11.0 µM,7%
same,growth inhibition,[10]; at 33.0 µM,26%
same,growth inhibition,[10]; [17],93% (active)
same,growth inhibition,[10]; at 50.0 µM,86.8% (active)
same,growth inhibition,[10]; at 100.0 µM,87% (active)
same,growth inhibition,[11]; at 1.2 µM,10%
same,growth inhibition,[11]; at 3.7 µM,9%
same,growth inhibition,[11]; at 11.0 µM,8%
same,growth inhibition,[11]; at 33.0 µM,11%
same,growth inhibition,[11]; at 100.0 µM,86% (active)
same,growth inhibition,[12]; at 1.2 µM,1%
same,growth inhibition,[12]; at 3.7 µM,3%
same,growth inhibition,[12]; at 11.0 µM,6%
same,growth inhibition,[12]; at 33.0 µM,23%
same,growth inhibition,[12]; at 100.0 µM,93% (active)
same,growth inhibition,[13]; at 1.2 µM,7%
same,growth inhibition,[13]; at 3.7 µM,10%
same,growth inhibition,[13]; at 11.0 µM,11%
same,growth inhibition,[13]; at 33.0 µM,16%
same,growth inhibition,[13]; at 100.0 µM,82% (active)
same,growth inhibition,[14]; [16],19%
same,growth inhibition,[14]; [17],96% (active)
same,growth inhibition,[14]; at 50.0 µM,93.6% (active)
same,growth inhibition,[15]; at 1.2 µM,1%
same,growth inhibition,[15]; at 3.7 µM,6%
same,growth inhibition,[15]; at 11.0 µM,10%
same,growth inhibition,[15]; at 33.0 µM,26%
same,growth inhibition,[15]; at 100.0 µM,90% (active)
CC1=C(C)Cc2c(O)ccc(O)c2C1,growth inhibition,[1]; at 1.2 µM,1%
same,growth inhibition,[1]; at 3.7 µM,12%
same,growth inhibition,[1]; at 11.0 µM,25%
same,growth inhibition,[1]; at 33.0 µM,20%
same,growth inhibition,[1]; at 100.0 µM,61%
same,growth inhibition,[2]; at 1.2 µM,-1%
same,growth inhibition,[2]; at 3.7 µM,-3%
same,growth inhibition,[2]; at 11.0 µM,-3%
same,growth inhibition,[2]; at 33.0 µM,-3%
same,growth inhibition,[2]; at 100.0 µM,-20%
same,growth inhibition,[3]; at 1.2 µM,20%
same,growth inhibition,[3]; at 3.7 µM,46%
same,growth inhibition,[3]; at 11.0 µM,67%
same,growth inhibition,[3]; at 33.0 µM,43%
same,growth inhibition,[3]; at 100.0 µM,58%
same,growth inhibition,[4]; at 1.2 µM,1%
same,growth inhibition,[4]; at 3.7 µM,17%
same,growth inhibition,[4]; [16],-9%
same,growth inhibition,[4]; at 11.0 µM,38%
same,growth inhibition,[4]; at 33.0 µM,33%
same,growth inhibition,[4]; [17],99% (active)
same,growth inhibition,[4]; at 50.0 µM,94.5% (active)
same,growth inhibition,[4]; at 100.0 µM,93% (active)
same,growth inhibition,[5]; at 1.2 µM,-3%
same,growth inhibition,[5]; at 3.7 µM,-3%
same,growth inhibition,[5]; [16],30%
same,growth inhibition,[5]; at 11.0 µM,-3%
same,growth inhibition,[5]; at 33.0 µM,-4%
same,growth inhibition,[5]; [17],99% (active)
same,growth inhibition,[5]; at 50.0 µM,45.8%
same,growth inhibition,[5]; at 100.0 µM,20%
same,growth inhibition,[6]; at 1.2 µM,2%
same,growth inhibition,[6]; at 3.7 µM,9%
same,growth inhibition,[6]; at 11.0 µM,18%
same,growth inhibition,[6]; at 33.0 µM,13%
same,growth inhibition,[6]; at 100.0 µM,47%
same,growth inhibition,[7]; [16],5%
same,growth inhibition,[7]; [17],98% (active)
same,growth inhibition,[7]; at 50.0 µM,33.8%
same,growth inhibition,[8]; at 1.2 µM,-10%
same,growth inhibition,[8]; at 3.7 µM,-8%
same,growth inhibition,[8]; at 11.0 µM,-7%
same,growth inhibition,[8]; at 33.0 µM,-11%
same,growth inhibition,[8]; at 100.0 µM,33%
same,growth inhibition,[9]; [16],31%
same,growth inhibition,[9]; [17],98% (active)
same,growth inhibition,[9]; at 50.0 µM,48.9%
same,growth inhibition,[10]; at 1.2 µM,-3%
same,growth inhibition,[10]; at 3.7 µM,-5%
same,growth inhibition,[10]; [16],94% (active)
same,growth inhibition,[10]; at 11.0 µM,-4%
same,growth inhibition,[10]; at 33.0 µM,3%
same,growth inhibition,[10]; [17],99% (active)
same,growth inhibition,[10]; at 50.0 µM,83% (active)
same,growth inhibition,[10]; at 100.0 µM,63%
same,growth inhibition,[11]; at 1.2 µM,-12%
same,growth inhibition,[11]; at 3.7 µM,-6%
same,growth inhibition,[11]; at 11.0 µM,-4%
same,growth inhibition,[11]; at 33.0 µM,3%
same,growth inhibition,[11]; at 100.0 µM,-4%

# — PubChem BioAssay (NCI)
